Assay [1] is described as follows: qHTS of pediatric cancer cell lines to identify multiple opportunities for drug repurposing: Primary screen for A673 cells (AID 1347092). Also: nearly all actives have a fitted effect of over 45% in size. In a few lines: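 Cell viability of A673 measured by CellTiter-Glo ATP luminescence after 48 hours compound exposure. Dilution series spanned 0.78 nM to 46 µM (MIPE, 11-point) or 0.59 nM to 46 µM (NPC, 8-point); bortezomib 2.3 uM positive control.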
In general terms: qHTS replaces the single test concentration by a dilution series.

Assay [2] is described as follows: qHTS of pediatric cancer cell lines to identify multiple opportunities for drug repurposing: Primary screen for SK-N-MC cells (AID 1347093). In a few lines: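 Metabolically active cells were quantified by ATP-dependent luminescence (CellTiter-Glo, 15 min at room temperature) following 48 h treatment. Cells had been plated at 500-1,000 per well and settled for 5 h beforehand.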

The nature of assay [3]: qHTS of pediatric cancer cell lines to identify multiple opportunities for drug repurposing: Primary screen for BT-37 cells (AID 1347094). In a few lines: (§1)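 Readout: CellTiter-Glo luminescence, 48 h treatment. Controls DMSO (neutral) and bortezomib 2.3 µM final (positive). Potency and efficacy taken from primary-screen concentration-response curves.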
Assay [4] can be described thus: qHTS of pediatric cancer cell lines to identify multiple opportunities for drug repurposing: Primary screen for NB-EBc1 cells (AID 1347095). In a few lines:
as §1

Assay [5] is described as follows: qHTS of pediatric cancer cell lines to identify multiple opportunities for drug repurposing: Primary screen for U-2 OS cells (AID 1347096). Also: nearly all actives have a fitted effect of over 50% in size. In a few lines:
(§2)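 Cells (500-1,000/well) in growth media were settled 5 h at 37 degrees C, then given compounds for 48 h. Viability was read as CellTiter-Glo luminescence. Primary runs used MIPE at 11 points (0.78 nM-46 µM) and NPC at 8 points (0.59 nM-46 µM); follow-ups used 11 points.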

Assay [6] is described as follows: qHTS of pediatric cancer cell lines to identify multiple opportunities for drug repurposing: Primary screen for Saos-2 cells (AID 1347097). Also: nearly all actives have a fitted effect of over 40% in size. The method in brief: as §1
A short description of assay [7]: qHTS of pediatric cancer cell lines to identify multiple opportunities for drug repurposing: Primary screen for SK-N-SH cells (AID 1347098). Also: nearly all actives have a fitted effect of over 65% in size. The method in brief:
(§3)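 Cells (500-1,000/well) rested 5 h, then received compounds for 48 h; metabolically active cells were measured by CellTiter-Glo luminescence. Final concentrations spanned up to 46 µM (MIPE, 11-point) or 0.59 nM-46 µM (NPC, 8-point) in primary screens, 11-point in follow-ups.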

Assay [8] can be described thus: qHTS of pediatric cancer cell lines to identify multiple opportunities for drug repurposing: Primary screen for BT-12 cells (AID 1347101). Also: nearly all actives have a fitted effect of over 25% in size. The method in brief: as §3
The nature of assay [9]: qHTS of pediatric cancer cell lines to identify multiple opportunities for drug repurposing: Primary screen for Rh18 cells (AID 1347102). Also: nearly all actives have a fitted effect of over 65% in size. The method in brief: as §2
Assay [10] in a line: qHTS of pediatric cancer cell lines to identify multiple opportunities for drug repurposing: Primary screen for OHS-50 cells (AID 1347103). Also: nearly all actives have a fitted effect of over 40% in size. In a few lines: as §3
A short description of assay [11]: qHTS of pediatric cancer cell lines to identify multiple opportunities for drug repurposing: Primary screen for RD cells (AID 1347104). Also: nearly all actives have a fitted effect of over 55% in size. The method in brief: as §1
Assay [12] is described as follows: qHTS of pediatric cancer cell lines to identify multiple opportunities for drug repurposing: Primary screen for MG 63 (6-TG R) cells (AID 1347105). Also: nearly all actives have a fitted effect of over 50% in size. The method in brief:
as §1

Assay [13] in a line: qHTS of pediatric cancer cell lines to identify multiple opportunities for drug repurposing: Primary screen for Rh30 cells (AID 1347107). Also: nearly all actives have a fitted effect of over 75% in size. The method in brief:
as §2

Assay [14] is described as follows: qHTS of pediatric cancer cell lines to identify multiple opportunities for drug repurposing: Primary screen for Rh41 cells (AID 1347108). Also: nearly all actives have a fitted effect of over 70% in size. In a few lines: as §1
The nature of assay [15]: qHTS of pediatric cancer cell lines to identify multiple opportunities for drug repurposing: Confirmatory screen for NB1643 cells (AID 1347109). Also: nearly all actives have a fitted effect of over 45% in size. In a few lines: as §2
Assay [16] in a line: qHTS of pediatric cancer cell lines to identify multiple opportunities for drug repurposing: Confirmatory screen for A673 cells (AID 1347110).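 Also: cells exposed to compound for 48 h before the viability read; nearly all actives have a fitted effect of over 65% in size.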 In a few lines: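 Viability was read as ATP luminescence (CellTiter-Glo) after 48 h of compound exposure at 37 C in A673 cells seeded at 500-1,000/well. Titrations reached 46 uM final, with 11 points in the confirmatory screen. Concentration-response curves were fitted directly.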

Assay [17] in a line: qHTS of pediatric cancer cell lines to identify multiple opportunities for drug repurposing: Primary screen for NB1643 cells (AID 1347099). Also: nearly all actives have a fitted effect of over 50% in size. The method in brief: as §1
Assay [18] in a line: qHTS of pediatric cancer cell lines to identify multiple opportunities for drug repurposing: Primary screen for LAN-5 cells (AID 1347100). In a few lines:
as §2

Assay [19] can be described thus: qHTS of pediatric cancer cell lines to identify multiple opportunities for drug repurposing: Primary screen for control Hh wild type fibroblast cells (AID 1347106). Also: nearly all actives have a fitted effect of over 55% in size. The method in brief:
as §2

Structures are written as SMILES. Results filed as inconclusive are left out. Activity calls are given as the source filed them. Calls follow the shape of the dose curve; as a rule, active = well fitted curve in the direction sought with a large enough effect; inconclusive = small, poorly fitted or top-dose-only effect, or another doubt; inactive = no such curve, though single readings can be large; an effect the other way counts as inactive or inconclusive.
Potency is read from the fitted curve at half-maximal effect.

Turning to `CC(=O)[O][Hg][c]1ccccc1`, the Potency in assay [1] is 106 nM (active); in assay [2], 531 nM (active); in [3], 2190 nM (active); in assay [4] it was 21100 nM (active); in assay [5] it was 2660 nM (active); in [6], 668 nM (active). Also, the Potency in assay [7] is 970 nM (active); in assay [8] it was 3470 nM (active); in assay [9] it was 2660 nM (active); in assay [10] it was 4900 nM (active); in [11], 944 nM (active); in [12], 2660 nM (active). The Potency in assay [13] is 2660 nM (active); in [14], 1060 nM (active); in assay [15] it was 1470 nM (active); in assay [16], 1040 nM (active).
For the compound `CCCC[N+]1(C)[C@H]2CC(OC(=O)[C@H](CO)c3ccccc3)C[C@H]1[C@H]1O[C@H]12` (stereo not given in full), the Potency entry in [1], in assay [2], in [4], in assay [5], in assay [6] and in assay [7] was “inactive” each time. For the same compound, the Potency entry in [17], in assay [18], in assay [8], in [9], in assay [10] and in assay [11] was “inactive” each time. Further, the Potency result in [12], in assay [13] and in assay [14] was “inactive” throughout.
Regarding `CC(C)[C@]12O[C@@H]1[C@@H]1O[C@]13[C@]1(O[C@H]1C[C@@H]1C4=C(CC[C@@]13C)C(=O)OC4)[C@H]2O`, the Potency in assay [1] is 1 nM (active); in [2] it was 1 nM (active); in assay [4] it was 1 nM (active); in assay [5], 1 nM (active); in assay [6] it was 1660 nM (active); in assay [8], 1 nM (active). Moreover, the Potency is 1 nM (active) in assay [10], 1 nM (active) in assay [11], 52600 nM (active) in assay [14] and 92.8 nM (active) in assay [16]. Besides, the Potency entry in assay [18], in assay [19] and in assay [13] was “inactive” each time.
For `COCCOCCO`, the Potency entry in assay [1], in assay [2], in assay [4], in assay [5], in [6] and in [7] was “inactive” in each case. The Potency result in assay [17], in [18], in assay [8], in assay [9], in assay [10] and in assay [11] was “inactive” throughout. The Potency entry in assay [12], in assay [13] and in assay [14] was “inactive” throughout.
Take `Nc1c(Cl)c(Cl)c(Cl)c(Cl)c1Cl`: the Potency entry in assay [1], in assay [2], in assay [4], in assay [5], in assay [6] and in assay [7] was “inactive” in each case. For the same compound, the Potency result in assay [18], in [8], in [9], in assay [10], in [11] and in assay [12] was “inactive” in each case. Besides, the Potency entry in [13] and in assay [14] was “inactive” in each case.
Turning to `O=c1[nH]c2ccc(Cl)cc2c(N[C@@H]2CN3CCC2CC3)c1-c1nc2ccccc2[nH]1`, the Potency in assay [1] was 296 nM (active); in assay [2], 33.2 nM (active); in assay [3] it was 5440 nM (active); in [4], 41.8 nM (active); in assay [5], 187 nM (active); in assay [6] it was 418 nM (active). The Potency in [7] was 9610 nM (active); in assay [17], 526 nM (active); in assay [18], 148 nM (active); in [8], 15300 nM (active); in assay [10], 109 nM (active); in assay [11], 5900 nM (active). Besides, the Potency in assay [12] is 235 nM (active); in assay [19], 16600 nM (active); in [14], 14800 nM (active); in [15], 1310 nM (active); in assay [16], 261 nM (active). Besides, the Potency result in [13] was “inactive”.
As for `CCOC(=O)c1c(C(C#N)=CN)c2ccc(Cl)c(Cl)c2n1C`, the Potency entry in assay [1], in assay [3], in assay [5], in [18], in assay [8] and in assay [9] was “inactive” throughout. Further, the Potency result in [10], in assay [11] and in [19] was “inactive” in each case. The Potency in [2] is 18700 nM (active).
`Nc1ccc([N+](=O)[O-])cc1`: the Potency result in assay [1], in assay [2], in [3], in [4], in [5] and in assay [6] was “inactive” throughout. The Potency result in assay [7], in [18], in assay [8], in assay [9], in [13] and in [14] was “inactive” each time.
`Cc1nc(-c2ccc(-c3ccc(C(=O)N4CCc5cc6c(cc54)C4(CCN(C)CC4)CO6)cc3)c(C)c2)no1`: the Potency result in assay [1], in [2], in assay [3], in assay [4], in [5] and in assay [6] was “inactive” in each case. The Potency result in [17], in assay [18], in assay [8], in assay [9], in assay [10] and in assay [11] was “inactive” each time. The Potency result in assay [19], in assay [13] and in assay [14] was “inactive” in each case.
For `CCCN1CCO[C@@H]2c3cc(O)ccc3OC[C@@H]21`, the Potency result in assay [15] was “inactive”.
Regarding `O=C1C(I)=CC(=C(c2cc(I)c(O)c(I)c2)c2ccccc2C(=O)O)C=C1I`, the Potency result in [15] was “inactive”.

The record behind these values is PubChem BioAssay (NCATS).
